Assay results taken from PubChem BioAssay AID1159580 (chemical genetic matrix, 2015).
Hit rate of the full screen: of about 5,500 compounds, about 2,000 (36%) were called active. Roughly 18% stayed inconclusive and do not appear here. No stated cut-off is given here; in the data, active means normalized growth mostly below about 0.91 (no sharp cut-off); inconclusive means no clear call, values can overlap the other calls; inactive means mostly above about 0.92. This is one part of the list.

Assay: chemical genetic growth profiling, strain panel (AID 1159580);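 further: tested at 20 µM; growth read once vehicle control cultures reached saturation at 30 °C; 1 = growth at the plate median or of vehicle wells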
Conditions: S. cerevisiae deletion strains, growth OD

Measured: normalized growth

CC1(C)CCC[C@@]2(C)C1[C@@H](O)C[C@]1(C)C2CC[C@@H]2[C@@]3(C)CC[C@H](C(C)(C)O)[C@@H]3CC[C@@]21C (some centres not stated)
inactive: locus YAL013W, strain DEP1, stronger effect = lower value 0.998 | locus YBR021W, strain FUR4, stronger effect = lower value 1.07 | locus YBR229C, strain ROT2, stronger effect = lower value 1 | locus YCL029C, strain bik1, stronger effect = lower value 0.971 | locus YDL035C, strain GPR1, stronger effect = lower value 1.01 | locus YDL074C, strain BRE1, stronger effect = lower value 1.02 | locus YDL101C, strain DUN1, stronger effect = lower value 1 | locus YDL185W, strain tfp1, stronger effect = lower value 0.943 | locus YDL192W, strain arf1, stronger effect = lower value 0.993 | locus YDR101C, strain arx1, stronger effect = lower value 1.01 | locus YDR150W, strain NUM1, stronger effect = lower value 0.992 | locus YDR162C, strain NBP2, stronger effect = lower value 1.04 | locus YDR318W, strain mcm21, stronger effect = lower value 1 | locus YDR388W, stronger effect = lower value 0.986 | locus YDR502C, strain sam2, stronger effect = lower value 0.989 | locus YEL061C, strain CIN8, stronger effect = lower value 1 | locus YER110C, stronger effect = lower value 0.977 | locus YER155C, strain BEM2, stronger effect = lower value 1.01 | locus YER167W, strain BCK2, stronger effect = lower value 0.997 | locus YGL078C, strain dbp3, stronger effect = lower value 1 | locus YGL086W, strain mad1, stronger effect = lower value 1.05 | locus YGL248W, strain PDE1, stronger effect = lower value 1 | locus YGR135W, strain pre9, stronger effect = lower value 0.993 | locus YGR252W, strain gcn5, stronger effect = lower value 1.06 | locus YHR030C, strain SLT2, stronger effect = lower value 0.992 | locus YHR079C, strain IRE1 (second series), stronger effect = lower value 1.01 | locus YHR094C, strain hxt1, stronger effect = lower value 0.981 | locus YHR129C, strain ARP1, stronger effect = lower value 0.997 | locus YHR200W, strain rpn10, stronger effect = lower value 0.984 | locus YIL066C, strain RNR3, stronger effect = lower value 1.03 | locus YIL073C, strain SPO22, stronger effect = lower value 0.941 | locus YIL125W, strain kgd1, stronger effect = lower value 0.972 | locus YIR030C, strain dcg1, stronger effect = lower value 0.996 | locus YJL095W, strain BCK1, stronger effect = lower value 1.02 | locus YJL134W, strain LCB3, stronger effect = lower value 0.991 | locus YJL168C, strain set2, stronger effect = lower value 1.01 | locus YJL187C, strain SWE1 (second series), stronger effect = lower value 1 | locus YJR043C, strain POL32, stronger effect = lower value 1.03 | locus YKL009W, strain mrt4, stronger effect = lower value 1.05 | locus YKL068W, stronger effect = lower value 0.98 | locus YKL085W, strain MDH1 (second series), stronger effect = lower value 1.04 | locus YKL085W, strain MDH1, stronger effect = lower value 1.04 | locus YKL190W, strain CNB1, stronger effect = lower value 0.997 | locus YKR001C, strain vps1, stronger effect = lower value 1.03 | locus YLR039C, strain RIC1, stronger effect = lower value 1.05 | locus YLR058C, strain SHM2, stronger effect = lower value 0.996 | locus YLR102C, strain apc9, stronger effect = lower value 0.995 | locus YLR262C, strain YPT6, stronger effect = lower value 1.04 | locus YLR268W, strain sec22, stronger effect = lower value 0.986 | locus YLR330W, strain CHS5, stronger effect = lower value 0.983 | locus YLR342W, strain FKS1 (second series), stronger effect = lower value 1.01 | locus YLR371W, strain rom2, stronger effect = lower value 0.984 | locus YLR418C, strain cdc73, stronger effect = lower value 1.06 | locus YML016C, strain PPZ1, stronger effect = lower value 0.995 | locus YML032C, strain rad52, stronger effect = lower value 0.983 | locus YML124C, strain tub3, stronger effect = lower value 1.01 | locus YMR078C, strain ctf18, stronger effect = lower value 1.01 | locus YMR223W, strain ubp8, stronger effect = lower value 0.998 | locus YMR263W, strain SAP30, stronger effect = lower value 1 | locus YMR307W, strain GAS1, stronger effect = lower value 1.12 | locus YNL067W, strain RPL9B, stronger effect = lower value 1.02 | locus YNL153C, strain GIM3, stronger effect = lower value 1.02 | locus YNL233W, strain BNI4, stronger effect = lower value 1.03 | locus YNL250W, strain rad50, stronger effect = lower value 0.982 | locus YNL271C, strain bni1, stronger effect = lower value 0.997 | locus YNL298W, strain CLA4, stronger effect = lower value 0.975 | locus YNL307C, strain MCK1, stronger effect = lower value 0.996 | locus YNL322C, strain KRE1, stronger effect = lower value 1 | locus YNR052C, strain pop2, stronger effect = lower value 0.994 | locus YOL012C, strain htz1 1.13 | locus YOL147C, strain pex11, stronger effect = lower value 0.993 | locus YOR061W, strain CKA2, stronger effect = lower value 0.999 | locus YOR069W, strain VPS5, stronger effect = lower value 0.993 | locus YOR136W, strain idh2, stronger effect = lower value 0.988 | locus YOR144C, strain elg1, stronger effect = lower value 0.997 | locus YOR184W, strain ser1, stronger effect = lower value 1.01 | locus YOR316C, strain cot1, stronger effect = lower value 0.985 | locus YPR119W, strain clb2, stronger effect = lower value 1 | locus YPR141C, strain kar3, stronger effect = lower value 0.982 | locus YPR163C, strain tif3, stronger effect = lower value 0.99 | locus YPR167C, strain met16, stronger effect = lower value 0.989 | strain wtn01, stronger effect = lower value 0.986
